In experiment [1] the target is Rap guanine nucleotide exchange factor 3 (Homo sapiens) (UniProt O95398). Put plainly: Counterscreen qHTS for antagonist of cAMP-regulated guanine nucleotide exchange factor 3 (EPAC1) (AID 1645888).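 Also: fluorescence loss as bound BODIPY-GDP is released from Rap1B; % of control where 0% means no effect.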 In short, it runs like this:
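Measured: fluorescence of BODIPY-GDP bound to Rap1B, which falls as exchange proceeds. Conditions include 50 uM competing GDP, 5 and 30 min reads, and a later cAMP challenge for antagonist detection.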
On the technique in general: Counterscreens check selectivity or assay interference.

Experiment [2] has as its target Catechol O-methyltransferase (Homo sapiens) (UniProt P21964). Kind of experiment: Confirmatory Screen for Target Class Profiling of Small Molecule Inhibitors of Methyltransferases (AID 1745852). As to activity change, negative = inhibition: % is scaled to controls: 0 for no effect and ±100 for the full control effect. Conditions: MTase-Glo luminescence, SAH detection, recombinant enzyme; measured here: COMT max response; stronger effect = lower value.
For experiment [3], the target named is Guanidinoacetate N-methyltransferase (Homo sapiens) (UniProt Q14353). The description is as above. To be noted: activity change, negative = inhibition: at 57.3 µM (top of the series) unless noted.
The target in experiment [4] is Nicotinamide N-methyltransferase (Homo sapiens) (UniProt P40261). The description is as above. Conditions: MTase-Glo luminescence, SAH detection, recombinant enzyme; measured here: NNMT max response; stronger effect = lower value.
For experiment [5], the target named is Phenylethanolamine N-methyltransferase (Homo sapiens) (UniProt P11086). The experiment is described as above. Conditions: MTase-Glo luminescence, SAH detection, recombinant enzyme; measured here: PNMT max response; stronger effect = lower value.
The target of experiment [6] is DNA repair nuclease/redox regulator APEX1 (Homo sapiens) (UniProt P27695). Put plainly: qHTS Validation Assay for Inhibitors of the Human Apurinic/apyrimidinic Endonuclease 1 (APE1) (AID 1705;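 also: TAMRA fluorescence gain over two minutes as APE1 cuts a quenched THF abasic duplex; % is scaled to controls: 0 for no effect and ±100 for the full control effect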). In short, it runs like this:
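Substrate: 50 nM final fluorophore/quencher THF-abasic duplex. Enzyme preincubated with compounds 15 min, RT. Progress derived from fluorescence difference, third minus first kinetic read.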

The nature of experiment [7]: Counterscreen for APE1 Inhibitors: Fluorescent Dye Displacement Validation Assay (AID 1707).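 Also: plate controls were ThO with dsDNA and no compound for no effect and ThO without dsDNA for full effect.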 The method, boiled down: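 Counterscreen flags promiscuous DNA binders: compounds displacing ThO from duplex DNA (abasic THF site, 50 nM) reduce 540 nm emission (480 nm excitation). ThO 250 nM final; Tris-HCl pH 7.5 with NaCl, MgCl2 and Tween-20.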
Experiment [8] addresses Endonuclease 4 (Escherichia coli (strain K12)) (UniProt P0A6C1). Put plainly: Counterscreen for APE1 Inhibitors: qHTS Validation Assay for Inhibitors of Endonuclease IV (AID 1708). Also: % is scaled to controls: 0 for no effect and ±100 for the full control effect. The method, boiled down: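 Enzyme (2 nM) + compound, 15 min RT; add 50 nM TAMRA/BHQ-2 THF-site dsDNA; kinetic read ex525/em598, 3 reads/60 s; activity = read 3 − read 1. Buffer Tris pH 7.5, 50 mM NaCl, 2 mM MgCl2, DTT, Tween-20.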

A short description of experiment [9]: qHTS for differential inhibitors of proliferation of Plasmodium falciparum line 7G8 (AID 1815).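 Also: potency is read from the fitted curve at half-maximal effect; parasite growth measured after three days of incubation.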 In general terms: In qHTS, concentration-response curves come from the screen itself.
The nature of experiment [10]: qHTS for differential inhibitors of proliferation of Plasmodium falciparum line GB4 (AID 1816).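 Also: potency is read from the fitted curve at half-maximal effect; parasite growth measured after 72 h incubation.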 Conditions: Potency: Plasmodium falciparum GB4 proliferation inhibition.
Experiment [11] can be described thus: qHTS for differential inhibitors of proliferation of Plasmodium falciparum line 3D7 (AID 1876). Also: potency is read from the fitted curve at half-maximal effect.
Experiment [12] is described as follows: qHTS for differential inhibitors of proliferation of Plasmodium falciparum line D10 (AID 1877).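 Also: potency is read from the fitted curve at half-maximal effect; parasites grown with compound for 72 h before DNA staining.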
A short description of experiment [13]: qHTS for differential inhibitors of proliferation of Plasmodium falciparum line Dd2 (AID 1882). Also: potency is read from the fitted curve at half-maximal effect; nearly all actives have a fitted effect of over 65% in size. Conditions: Potency: Plasmodium falciparum Dd2 proliferation inhibition. The method, boiled down:
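SYBR Green DNA fluorescence (ex 485, em 535 nm) after overnight lysis quantifies parasite growth; compound exposure lasted 72 h at 37 C on infected red cells at 2.5% hematocrit, 0.3% parasitemia (final). Artemisinin 0.29 uM and vehicle wells define normalization.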

Experiment [14] in a line: qHTS for differential inhibitors of proliferation of Plasmodium falciparum line W2 (AID 1883).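 Also: potency is read from the fitted curve at half-maximal effect; parasites grown with compound for 72 h before lysis and staining.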 To be noted: Potency: Plasmodium falciparum W2 proliferation inhibition.
A short description of experiment [15]: qHTS for differential inhibitors of proliferation of Plasmodium falciparum line HB3 (AID 1886).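 Also: potency is read from the fitted curve at half-maximal effect; parasites grown with compound for 72 h before SYBR Green readout.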 To be noted: Potency: Plasmodium falciparum HB3 proliferation inhibition.
Experiment [16] can be described thus: qHTS Assay for Modulators of Human Peripheral Myelin Protein 22 (PMP22) Expression/Activity (AID 1967; active = well fitted curve in the direction sought with a large enough effect in the signal ratio; the % refers to the signal ratio;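 also: 0% = untreated cells and 100% end not stated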). In short, it runs like this: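 Engineered MSC80 cells, Pmp22-promoter green and EF-alpha red luciferase reporters; 24h compound treatment at 37 °C. Concentration-response fits on green, red and ratio signals, each overlap-corrected, with %Activity normalized to untreated wells.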

Experiment [17] deals with Ferritin light chain (Equus caballus) (UniProt P02791). Put plainly: qHTS Validation Assay for Identification of Novel General Anesthetics (AID 2323). Also: % is scaled to controls: 0 for no effect and ±100 for the full control effect. The method, boiled down: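 Normalized fluorescence response, scaled between free 1-AMA and 1-AMA/apoferritin complex, fitted to a four-parameter Hill equation for concentration-effect values. Binding mix: 10 uM horse-spleen apoferritin, 50% saturated 1-AMA in PBS; read 380/535 nm after 10 min.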

In experiment [18] the target is ATP-dependent DNA helicase Q1 (Homo sapiens) (UniProt P46063). Kind of experiment: qHTS Validation Assay for Inhibitors of RecQ-Like Dna Helicase 1 (RECQ1) (AID 2353).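 Also: plate controls were DMSO vehicle for no effect and enzyme-free control for full effect.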 In short, it runs like this: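 RECQ1T1 50 nM; forked duplex (20 bp + 30-nt ss tails) 200 nM, ATP 2 mM final; pH 8.0, 2 mM MgCl2, 2.5 ug/ml poly(dI-dC); 15 min compound preincubation; discontinuous kinetic read over 2 h at RT.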

Experiment [19] addresses RecQ-like DNA helicase BLM (Homo sapiens) (UniProt P54132). Put plainly: qHTS Validation Assay for Inhibitors of Bloom's syndrome helicase (BLM) (AID 2364).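 Also: plate controls were DMSO vehicle for no effect and enzyme-free control for full effect.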 The method, boiled down: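 BLM 50 nM in 25 mM Tris-HCl pH 8.0, 5 mM NaCl, 2 mM MgCl2, 1 mM DTT, 0.01% Tween-20, 2.5 ug/ml poly(dI-dC); 15 min cpd preinc, RT. Start: 200 nM forked DNA + 2 mM ATP (final). TAMRA read, 2 reads 2 h apart.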

Experiment [20] can be described thus: Quantitative high throughput screen for delayed death inhibitors of the malarial parasite plastid, 96 hour incubation (AID 488745). Also: potency is read from the fitted curve at half-maximal effect; nearly all actives have a fitted effect of over 70% in size. The method, boiled down:
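Readout is firefly luciferase luminescence from an integrated reporter in P. falciparum; lower signal marks inhibited growth. Cultures at 2% hematocrit and 0.1% parasitemia were treated with compound across two generations (96 h, 37 C, 5% CO2).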

Experiment [21] concerns the target M-phase phosphoprotein 8 (Homo sapiens) (UniProt Q99549). Kind of experiment: qHTS Validation Assay for Inhibitors for MPP8 Chromodomain Interactions with Methylated Histone Tails (AID 488949).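 Also: 50 nM MPP8 with 50 nM peptide preformed then compounds added for 30 min; AlphaScreen signal from MPP8 chromodomain bound to biotinylated H3K9me3 peptide; top concentration of the series differs between compounds; % is scaled to controls: 0 for no effect and ±100 for the full control effect; nearly all actives have a fitted effect of over 55% in size.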 The method, boiled down:
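Chemiluminescent proximity assay: histidine-tag capture via nickel acceptor beads, biotin peptide via streptavidin donor beads. Protein and peptide each at 50 nM, pH 7.4, with 30 min incubations at room temperature for complex formation, compound exposure and bead binding.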

The target of experiment [22] is Transient receptor potential cation channel subfamily V member 1 (Homo sapiens) (UniProt Q8NER1). Put plainly: HTS Assay for Compounds that Act as Enhancers of the Vanilloid Receptor 1 (AID 488979). Also: 0% is about no effect. The method, boiled down:
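TRPV1-expressing cells loaded with Fluo-8 calcium dye; compounds added and calcium influx read kinetically for 3 min (agonist phase), then capsaicin at EC20 added and read 2 min more for enhancement. Fluorescence ex 480/em 520 nm.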

The target in experiment [23] is Thyrotropin-releasing hormone receptor (Homo sapiens) (UniProt P34981). Put plainly: qHTS for Small Molecule Agonists and Allosteric Enhancers of Human TRH Receptor: Validation Screen for Agonists (AID 493127;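 active = calcium activation more than 3 SD above the typical response in the agonist read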;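 also: intracellular calcium rise by fluo-8 fluorescence before TRH EC20 addition; 0% is about no effect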). To be noted: TRH receptor agonist cell assay; at 2 µM; stronger effect = higher value. The method, boiled down: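 Compounds are added by online pintool to dye-loaded TRHR cells while fluorescence is recorded every second. A rise in calcium signal during the agonist read marks activation; a later 10 nM TRH addition (EC20) serves the separate enhancer mode.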

Experiment [24] concerns the target Galactokinase (Homo sapiens) (UniProt P51570). Put plainly: qHTS Validation Assay for Inhibitors of Human Galactokinase (GALK) (AID 493189). Also: 0% is about no effect. The method, boiled down:
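Enzyme activity is inferred from ATP consumption: human GALK phosphorylates galactose (100 uM) using 35 uM ATP for 1 h at room temperature, and luciferase-based Kinase-Glo Plus reports unconsumed ATP.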

The target of experiment [25] is Voltage-gated inwardly rectifying potassium channel KCNH2 (Homo sapiens) (UniProt Q12809). Put plainly: qHTS Assay for Small Molecule Inhibitors of the Human hERG Channel Activity (AID 588834).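 Also: top concentration of the series differs between compounds; % is scaled to controls: 0 for no effect and ±100 for the full control effect; lower thallium flux fluorescence means stronger hERG block; nearly all actives have a fitted effect of over 50% in size.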 In short, it runs like this: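 Homogeneous FluxOR thallium flux assay using hERG-expressing U2OS cells (BacMam). Compound treatment about 10 minutes preceded stimulation; reduced fluorescence taken as channel block.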

A short description of experiment [26]: Validation screen for small molecules that induce DNA re-replication in MCF 10A normal breast cells (AID 463097). Also: 0% is about no effect; nearly all actives have a fitted effect of over 60% in size. In short, it runs like this:
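Following 48 hr compound incubation (37 C, 5% CO2), MCF 10A cells receive Hoechst for 40 min at 37 C. Nuclei are then scanned (excitation 405 nm, emission 500-530 nm) for total fluorescence intensity.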

Experiment [27] in a line: Validation screen for small molecules that induce DNA re-replication in SW480 colon adenocarcinoma cells (AID 504364). Also: 0% is about no effect. In short, it runs like this: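 Image-based qHTS: compounds were incubated with SW480 cells for 48 hr, nuclei stained with Hoechst, and per-nucleus fluorescence intensity scanned to flag cells with excess DNA content.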

Structures are written as SMILES. Inconclusive results are not listed. Activity calls are given as the source filed them. Unless noted, calls follow the shape of the dose curve; as a rule, active = well fitted curve in the direction sought with a large enough effect; inconclusive = small, poorly fitted or top-dose-only effect, or another doubt; inactive = no such curve, though single readings can be large; an effect the other way counts as inactive or inconclusive.

Sequence of Ferritin light chain (Equus caballus) (P02791 2-175 limits assumed): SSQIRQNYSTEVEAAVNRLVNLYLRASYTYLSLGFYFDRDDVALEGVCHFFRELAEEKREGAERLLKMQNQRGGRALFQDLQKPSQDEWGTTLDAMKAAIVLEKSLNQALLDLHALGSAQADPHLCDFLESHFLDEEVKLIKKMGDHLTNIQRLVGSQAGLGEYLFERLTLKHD
Sequence of DNA repair nuclease/redox regulator APEX1 (Homo sapiens) (P27695 whole entry, looked up): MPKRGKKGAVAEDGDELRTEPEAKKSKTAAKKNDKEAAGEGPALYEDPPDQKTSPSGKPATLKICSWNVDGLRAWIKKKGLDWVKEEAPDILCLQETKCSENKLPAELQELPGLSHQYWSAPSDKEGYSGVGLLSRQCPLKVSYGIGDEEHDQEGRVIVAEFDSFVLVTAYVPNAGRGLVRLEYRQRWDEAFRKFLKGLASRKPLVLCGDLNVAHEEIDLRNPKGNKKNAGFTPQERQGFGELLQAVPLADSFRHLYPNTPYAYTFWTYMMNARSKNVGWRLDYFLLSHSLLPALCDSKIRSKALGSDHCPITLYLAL
Sequence of ATP-dependent DNA helicase Q1 (Homo sapiens) (P46063 whole entry, looked up): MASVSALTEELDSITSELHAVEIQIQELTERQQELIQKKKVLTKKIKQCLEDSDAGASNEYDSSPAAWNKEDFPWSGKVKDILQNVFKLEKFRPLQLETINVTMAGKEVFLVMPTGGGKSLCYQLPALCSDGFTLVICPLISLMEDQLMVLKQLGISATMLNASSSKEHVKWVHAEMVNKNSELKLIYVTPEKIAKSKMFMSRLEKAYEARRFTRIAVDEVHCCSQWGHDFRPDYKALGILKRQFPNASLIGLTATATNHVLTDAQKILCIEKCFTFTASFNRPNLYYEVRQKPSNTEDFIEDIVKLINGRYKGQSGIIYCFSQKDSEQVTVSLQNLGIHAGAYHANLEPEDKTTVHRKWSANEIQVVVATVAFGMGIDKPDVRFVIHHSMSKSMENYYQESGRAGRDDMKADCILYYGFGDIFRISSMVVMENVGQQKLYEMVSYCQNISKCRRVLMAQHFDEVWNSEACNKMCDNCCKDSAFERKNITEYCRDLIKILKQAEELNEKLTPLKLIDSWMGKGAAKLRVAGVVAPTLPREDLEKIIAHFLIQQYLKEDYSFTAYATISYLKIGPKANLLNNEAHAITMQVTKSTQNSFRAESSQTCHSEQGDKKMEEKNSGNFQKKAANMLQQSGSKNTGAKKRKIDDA
Sequence of RecQ-like DNA helicase BLM (Homo sapiens) (P54132 whole entry, looked up): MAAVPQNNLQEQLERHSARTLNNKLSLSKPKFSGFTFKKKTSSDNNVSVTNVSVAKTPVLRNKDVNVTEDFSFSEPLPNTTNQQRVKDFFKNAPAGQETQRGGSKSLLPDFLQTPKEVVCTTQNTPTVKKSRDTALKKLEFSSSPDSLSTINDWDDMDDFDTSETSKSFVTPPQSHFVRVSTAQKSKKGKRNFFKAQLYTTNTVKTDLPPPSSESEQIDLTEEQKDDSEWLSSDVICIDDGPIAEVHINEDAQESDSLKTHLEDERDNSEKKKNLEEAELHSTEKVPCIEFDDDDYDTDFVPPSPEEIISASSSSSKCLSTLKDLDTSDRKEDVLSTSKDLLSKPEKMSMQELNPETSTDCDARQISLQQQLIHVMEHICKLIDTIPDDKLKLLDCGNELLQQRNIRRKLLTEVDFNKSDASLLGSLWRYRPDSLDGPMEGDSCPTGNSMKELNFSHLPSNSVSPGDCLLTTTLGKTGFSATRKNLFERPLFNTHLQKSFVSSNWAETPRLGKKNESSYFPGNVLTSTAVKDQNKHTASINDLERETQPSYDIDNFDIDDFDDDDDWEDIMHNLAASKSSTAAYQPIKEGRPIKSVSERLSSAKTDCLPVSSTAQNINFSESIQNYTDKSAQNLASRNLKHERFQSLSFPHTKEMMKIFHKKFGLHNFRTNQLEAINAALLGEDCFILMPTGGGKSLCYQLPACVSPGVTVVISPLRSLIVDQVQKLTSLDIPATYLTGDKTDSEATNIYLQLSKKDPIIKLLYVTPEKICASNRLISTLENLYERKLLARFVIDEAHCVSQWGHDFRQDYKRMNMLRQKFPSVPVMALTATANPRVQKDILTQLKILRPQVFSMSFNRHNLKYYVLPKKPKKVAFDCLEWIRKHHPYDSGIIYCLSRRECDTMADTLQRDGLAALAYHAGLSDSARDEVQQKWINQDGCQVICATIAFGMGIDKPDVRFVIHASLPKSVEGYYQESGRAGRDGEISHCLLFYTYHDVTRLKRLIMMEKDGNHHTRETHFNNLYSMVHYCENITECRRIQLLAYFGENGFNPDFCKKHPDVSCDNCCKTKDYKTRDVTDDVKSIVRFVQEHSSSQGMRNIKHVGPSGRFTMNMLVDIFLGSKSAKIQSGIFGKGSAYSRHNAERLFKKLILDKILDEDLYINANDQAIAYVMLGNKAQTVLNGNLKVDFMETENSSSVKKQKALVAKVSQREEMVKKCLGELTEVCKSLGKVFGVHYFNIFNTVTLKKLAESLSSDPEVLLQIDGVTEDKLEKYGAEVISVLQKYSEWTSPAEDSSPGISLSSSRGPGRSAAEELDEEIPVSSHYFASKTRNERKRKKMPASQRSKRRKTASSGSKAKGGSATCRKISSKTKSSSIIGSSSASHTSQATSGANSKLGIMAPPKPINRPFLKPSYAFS
Sequence of Transient receptor potential cation channel subfamily V member 1 (Homo sapiens) (Q8NER1 whole entry, looked up): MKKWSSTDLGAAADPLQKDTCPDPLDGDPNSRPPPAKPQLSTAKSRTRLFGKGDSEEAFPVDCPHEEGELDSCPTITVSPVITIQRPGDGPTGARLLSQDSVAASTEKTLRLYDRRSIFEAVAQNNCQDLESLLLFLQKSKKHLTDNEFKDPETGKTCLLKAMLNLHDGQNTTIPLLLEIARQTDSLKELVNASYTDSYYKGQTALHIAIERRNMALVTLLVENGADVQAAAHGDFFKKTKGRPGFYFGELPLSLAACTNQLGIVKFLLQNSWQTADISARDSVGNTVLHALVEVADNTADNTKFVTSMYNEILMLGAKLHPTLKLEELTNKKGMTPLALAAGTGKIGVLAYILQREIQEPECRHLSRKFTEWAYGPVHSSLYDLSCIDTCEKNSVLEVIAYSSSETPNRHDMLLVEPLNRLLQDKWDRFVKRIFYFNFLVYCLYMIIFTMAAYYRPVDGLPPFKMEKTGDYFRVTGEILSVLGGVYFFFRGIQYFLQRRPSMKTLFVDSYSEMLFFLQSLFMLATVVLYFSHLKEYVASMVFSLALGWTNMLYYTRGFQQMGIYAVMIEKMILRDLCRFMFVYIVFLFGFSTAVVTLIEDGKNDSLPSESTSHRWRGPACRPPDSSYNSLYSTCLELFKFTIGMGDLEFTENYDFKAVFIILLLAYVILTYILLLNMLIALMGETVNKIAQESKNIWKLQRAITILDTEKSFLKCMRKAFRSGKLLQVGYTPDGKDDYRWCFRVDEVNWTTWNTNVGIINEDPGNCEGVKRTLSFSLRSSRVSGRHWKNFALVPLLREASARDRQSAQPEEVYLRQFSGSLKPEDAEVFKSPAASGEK
Sequence of Voltage-gated inwardly rectifying potassium channel KCNH2 (Homo sapiens) (Q12809 whole entry, looked up): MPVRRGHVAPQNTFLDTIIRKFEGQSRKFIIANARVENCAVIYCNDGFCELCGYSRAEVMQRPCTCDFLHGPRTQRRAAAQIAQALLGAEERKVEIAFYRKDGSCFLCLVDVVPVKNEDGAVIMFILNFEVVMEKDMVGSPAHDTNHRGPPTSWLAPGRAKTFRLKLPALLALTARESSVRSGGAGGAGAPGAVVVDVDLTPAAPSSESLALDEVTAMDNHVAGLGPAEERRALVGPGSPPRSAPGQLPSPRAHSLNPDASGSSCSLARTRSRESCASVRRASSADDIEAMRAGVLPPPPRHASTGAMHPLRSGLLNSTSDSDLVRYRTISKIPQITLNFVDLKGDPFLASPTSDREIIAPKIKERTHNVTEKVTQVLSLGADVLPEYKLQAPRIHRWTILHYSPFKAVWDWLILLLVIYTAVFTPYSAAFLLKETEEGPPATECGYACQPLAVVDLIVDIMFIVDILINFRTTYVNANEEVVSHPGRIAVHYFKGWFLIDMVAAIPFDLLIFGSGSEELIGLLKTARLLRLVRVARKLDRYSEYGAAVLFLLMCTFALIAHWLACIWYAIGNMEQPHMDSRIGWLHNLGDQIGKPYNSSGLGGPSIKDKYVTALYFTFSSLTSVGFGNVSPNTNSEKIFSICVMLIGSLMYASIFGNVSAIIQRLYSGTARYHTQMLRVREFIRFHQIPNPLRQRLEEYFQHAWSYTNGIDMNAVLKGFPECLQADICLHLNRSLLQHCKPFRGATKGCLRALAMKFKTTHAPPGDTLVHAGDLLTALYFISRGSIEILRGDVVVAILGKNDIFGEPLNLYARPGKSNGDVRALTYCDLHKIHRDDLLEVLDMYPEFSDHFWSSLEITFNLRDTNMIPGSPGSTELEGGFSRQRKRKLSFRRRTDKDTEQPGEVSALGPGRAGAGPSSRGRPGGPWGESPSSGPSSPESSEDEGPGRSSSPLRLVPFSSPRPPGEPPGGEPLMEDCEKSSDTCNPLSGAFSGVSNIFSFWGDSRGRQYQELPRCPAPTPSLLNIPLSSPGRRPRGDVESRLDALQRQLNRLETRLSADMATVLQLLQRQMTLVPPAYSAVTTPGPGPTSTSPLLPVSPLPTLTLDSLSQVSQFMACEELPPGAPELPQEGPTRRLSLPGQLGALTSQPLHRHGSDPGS
Sequence of Thyrotropin-releasing hormone receptor (Homo sapiens) (P34981 whole entry, looked up): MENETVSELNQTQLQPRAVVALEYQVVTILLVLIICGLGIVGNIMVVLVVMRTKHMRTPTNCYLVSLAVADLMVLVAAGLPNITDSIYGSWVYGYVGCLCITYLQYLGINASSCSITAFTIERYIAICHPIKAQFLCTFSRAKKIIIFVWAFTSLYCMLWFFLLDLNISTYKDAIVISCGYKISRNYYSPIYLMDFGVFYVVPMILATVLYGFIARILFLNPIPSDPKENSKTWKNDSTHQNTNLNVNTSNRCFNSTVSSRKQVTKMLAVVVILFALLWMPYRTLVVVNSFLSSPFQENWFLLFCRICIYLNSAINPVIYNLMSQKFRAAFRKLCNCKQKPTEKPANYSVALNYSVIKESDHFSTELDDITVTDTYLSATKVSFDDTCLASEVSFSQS

On to `OC[C@@H]1[C@@H](c2ccccc2)C(c2ccccc2)=NN1c1ccccc1`, for which the Potency entry in experiment [1] is “inactive”.
Turning to `COc1ccc(-c2n[nH]n3c2nc(=O)c2ccc(C(=O)NC(C)c4ccc(F)cc4)cc23)cc1` (centres undefined), the values for the activity in experiment [2], in [4] and in [5] were -18.7%, -25% and -17.7%, respectively. Besides, in experiment [3], the activity change, negative = inhibition is -8.96%.
For `C[C@H]1c2cccc(O)c2C(O)=C2C(=O)[C@]3(O)C(O)=C(C(N)=O)C(=O)C(N(C)C)[C@@H]3[C@@H](O)C21` (some centres undefined), the Potency entry in experiment [6], in [8], in [19], in experiment [21] and in experiment [25] was “inactive” in each case. Moreover, the outcome in experiment [7], in [16], in experiment [17], in experiment [18], in experiment [22] and in [24] was “inactive” in each case. Besides, the Potency in experiment [9] is 4.47 µM (active); in [10], 8.91 µM (active); in [11], 1 µM (active); in [12], 11.2 µM (active); in experiment [13], 5.01 µM (active); in experiment [14], 1 µM (active). Also, the Potency in experiment [15] was 6.31 µM (active); in experiment [20], 0.37 µM (active). In addition, in [23], the activation was -0.125% (inactive).
For the compound `C=C[C@@H]1CN2CC[C@@H]1C[C@@H]2[C@H](O)c1ccnc2ccc(OC)cc12`, the Potency result in experiment [6], in experiment [19], in [26] and in [27] was “inactive” each time. Further, the outcome in [7], in [17] and in experiment [18] was “inactive” each time. The Potency is 0.126 µM (active) in experiment [13] and 0.0165 µM (active) in experiment [20].
